Experiment [1] has as its target Mitogen-activated protein kinase 3 (Homo sapiens) (UniProt P27361). Particulars: at 1 µM.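 Also: values are mean percent inhibition of MAPK3.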
Experiment [2] has as its target SRSF protein kinase 3 (Homo sapiens) (UniProt Q9UPE1). The settings on record: at 0.1 µM.
Experiment [3] shares this target. The settings on record: at 1 µM.
Experiment [4] addresses Mitogen-activated protein kinase 14 (Homo sapiens) (UniProt Q16539). The settings on record: at 0.1 µM.
Experiment [5] has the same target. Particulars: at 1 µM.
The target in experiment [6] is Mitogen-activated protein kinase 11 (Homo sapiens) (UniProt Q15759). Particulars: at 0.1 µM.
Experiment [7] has the same target. Particulars: at 1 µM.
The target of experiment [8] is T1, Mitogen-activated protein kinase 13 (Homo sapiens) (UniProt O15264).
T1 sequence (whole entry): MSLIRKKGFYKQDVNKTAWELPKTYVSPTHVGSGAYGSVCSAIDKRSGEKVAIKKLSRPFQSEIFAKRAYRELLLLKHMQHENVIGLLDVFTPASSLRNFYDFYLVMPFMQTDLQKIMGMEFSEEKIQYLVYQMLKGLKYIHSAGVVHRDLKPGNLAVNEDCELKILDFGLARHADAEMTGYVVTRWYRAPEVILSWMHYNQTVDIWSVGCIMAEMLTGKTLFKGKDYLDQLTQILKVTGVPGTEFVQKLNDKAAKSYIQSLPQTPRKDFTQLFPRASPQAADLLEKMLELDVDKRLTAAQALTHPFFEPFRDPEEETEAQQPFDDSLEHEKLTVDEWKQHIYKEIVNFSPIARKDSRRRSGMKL
The settings on record: at 0.1 µM.

For experiment [9], the target named is T1, Mitogen-activated protein kinase 13 (Homo sapiens). Particulars: at 1 µM.
In experiment [10] the target is T2, Mitogen-activated protein kinase 12 (Homo sapiens) (UniProt P53778).
T2 sequence (whole entry): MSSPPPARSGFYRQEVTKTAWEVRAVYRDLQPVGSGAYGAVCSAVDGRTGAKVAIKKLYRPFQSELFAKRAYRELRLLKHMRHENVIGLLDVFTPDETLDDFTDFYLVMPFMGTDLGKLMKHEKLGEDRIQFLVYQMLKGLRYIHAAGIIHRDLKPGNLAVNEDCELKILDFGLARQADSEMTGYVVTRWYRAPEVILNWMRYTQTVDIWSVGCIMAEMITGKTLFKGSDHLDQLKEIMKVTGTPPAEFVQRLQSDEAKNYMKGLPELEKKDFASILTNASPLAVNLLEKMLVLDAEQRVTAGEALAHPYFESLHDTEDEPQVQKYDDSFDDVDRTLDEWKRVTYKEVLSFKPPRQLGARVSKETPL
Particulars: at 0.1 µM.

Experiment [11] has as its target T2, Mitogen-activated protein kinase 12 (Homo sapiens). Particulars: at 1 µM.
For experiment [12], the target named is SRSF protein kinase 1 (Homo sapiens) (UniProt Q96SB4). The settings on record: at 0.1 µM.
For experiment [13] the target is unchanged. The settings on record: at 1 µM.
The target in experiment [14] is Phosphatidylinositol 4,5-bisphosphate 3-kinase catalytic subunit alpha isoform (Homo sapiens) (UniProt P42336). Particulars: at 0.1 µM.
Experiment [15] has the same target. The settings on record: at 1 µM.
The target of experiment [16] is T3, Phosphatidylinositol 4,5-bisphosphate 3-kinase catalytic subunit delta isoform (Homo sapiens) (UniProt O00329).
T3 sequence (whole entry): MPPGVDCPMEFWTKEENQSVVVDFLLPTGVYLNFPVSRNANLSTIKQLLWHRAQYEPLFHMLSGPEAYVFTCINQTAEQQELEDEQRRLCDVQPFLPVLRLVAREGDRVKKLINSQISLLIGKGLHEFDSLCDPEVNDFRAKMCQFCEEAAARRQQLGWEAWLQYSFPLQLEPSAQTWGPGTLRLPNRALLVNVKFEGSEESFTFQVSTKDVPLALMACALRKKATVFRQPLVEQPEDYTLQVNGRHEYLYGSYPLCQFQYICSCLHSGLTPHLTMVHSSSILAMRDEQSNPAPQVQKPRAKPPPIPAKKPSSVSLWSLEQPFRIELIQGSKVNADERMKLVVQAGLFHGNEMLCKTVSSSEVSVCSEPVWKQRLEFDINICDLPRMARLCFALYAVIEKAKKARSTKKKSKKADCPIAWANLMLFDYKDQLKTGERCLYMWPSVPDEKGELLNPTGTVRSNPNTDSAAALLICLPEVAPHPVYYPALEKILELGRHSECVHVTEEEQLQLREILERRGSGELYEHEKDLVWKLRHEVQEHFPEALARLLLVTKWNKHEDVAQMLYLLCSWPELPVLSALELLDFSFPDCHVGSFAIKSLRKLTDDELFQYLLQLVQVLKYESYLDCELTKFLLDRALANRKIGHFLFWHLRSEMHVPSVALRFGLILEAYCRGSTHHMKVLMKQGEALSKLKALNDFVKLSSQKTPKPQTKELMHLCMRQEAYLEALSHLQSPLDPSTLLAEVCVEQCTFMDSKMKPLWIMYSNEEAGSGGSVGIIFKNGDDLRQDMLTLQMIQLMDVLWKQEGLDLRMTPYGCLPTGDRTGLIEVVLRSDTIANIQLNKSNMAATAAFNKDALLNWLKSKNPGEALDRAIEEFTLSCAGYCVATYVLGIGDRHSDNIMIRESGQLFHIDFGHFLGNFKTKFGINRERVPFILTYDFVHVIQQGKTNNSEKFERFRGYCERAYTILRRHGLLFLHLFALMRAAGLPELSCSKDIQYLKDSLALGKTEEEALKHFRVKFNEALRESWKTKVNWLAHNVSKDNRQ
The settings on record: at 0.1 µM.

For experiment [17], the target named is T3, Phosphatidylinositol 4,5-bisphosphate 3-kinase catalytic subunit delta isoform (Homo sapiens). The settings on record: at 1 µM.
Experiment [18] concerns the target Phosphatidylinositol 4-kinase beta (Homo sapiens) (UniProt Q9UBF8). The settings on record: at 0.1 µM.
For experiment [19] the target is unchanged. The settings on record: at 1 µM.
Experiment [20] has as its target Sphingosine kinase 1 (Homo sapiens) (UniProt Q9NYA1). Particulars: at 0.1 µM.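 Also: mean percent inhibition of SPHK1 activity, measured within the GSK PKIS screening panel.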

The values below come from ChEMBL document CHEMBL1961873, “Compounds: GSK PKIS; Assays: Nanosyn kinase panel” (2012).

Broadly, the inhibition is the drop in the measured response relative to a control, in per cent.

Chain of SRSF protein kinase 1 (Homo sapiens) (Q96SB4 whole entry): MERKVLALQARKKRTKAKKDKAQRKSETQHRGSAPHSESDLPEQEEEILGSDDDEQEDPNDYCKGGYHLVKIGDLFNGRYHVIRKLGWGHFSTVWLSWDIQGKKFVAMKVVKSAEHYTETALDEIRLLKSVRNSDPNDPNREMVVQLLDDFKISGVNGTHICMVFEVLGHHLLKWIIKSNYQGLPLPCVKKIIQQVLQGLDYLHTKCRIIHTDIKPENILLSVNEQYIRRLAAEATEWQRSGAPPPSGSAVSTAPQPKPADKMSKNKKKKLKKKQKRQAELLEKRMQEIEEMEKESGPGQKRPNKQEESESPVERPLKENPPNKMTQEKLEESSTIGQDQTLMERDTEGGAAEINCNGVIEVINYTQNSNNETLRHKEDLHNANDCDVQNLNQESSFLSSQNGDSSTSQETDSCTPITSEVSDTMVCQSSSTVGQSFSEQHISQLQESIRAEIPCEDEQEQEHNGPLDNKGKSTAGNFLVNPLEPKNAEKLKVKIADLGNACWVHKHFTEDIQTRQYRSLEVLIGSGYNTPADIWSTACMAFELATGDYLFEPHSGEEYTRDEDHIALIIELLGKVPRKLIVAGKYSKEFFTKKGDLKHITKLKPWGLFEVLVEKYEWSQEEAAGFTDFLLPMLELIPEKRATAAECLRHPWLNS
Chain of Mitogen-activated protein kinase 14 (Homo sapiens) (Q16539 whole entry): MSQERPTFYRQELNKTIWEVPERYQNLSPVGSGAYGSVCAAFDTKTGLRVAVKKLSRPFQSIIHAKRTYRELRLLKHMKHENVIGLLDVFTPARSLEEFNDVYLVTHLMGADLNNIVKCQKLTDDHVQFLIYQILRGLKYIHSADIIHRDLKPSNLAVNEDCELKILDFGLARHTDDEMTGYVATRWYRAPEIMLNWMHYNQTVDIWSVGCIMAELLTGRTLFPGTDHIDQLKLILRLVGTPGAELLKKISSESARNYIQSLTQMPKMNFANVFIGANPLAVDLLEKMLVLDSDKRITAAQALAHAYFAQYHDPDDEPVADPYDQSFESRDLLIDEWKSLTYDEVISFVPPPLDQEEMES
Chain of Mitogen-activated protein kinase 11 (Homo sapiens) (Q15759 whole entry): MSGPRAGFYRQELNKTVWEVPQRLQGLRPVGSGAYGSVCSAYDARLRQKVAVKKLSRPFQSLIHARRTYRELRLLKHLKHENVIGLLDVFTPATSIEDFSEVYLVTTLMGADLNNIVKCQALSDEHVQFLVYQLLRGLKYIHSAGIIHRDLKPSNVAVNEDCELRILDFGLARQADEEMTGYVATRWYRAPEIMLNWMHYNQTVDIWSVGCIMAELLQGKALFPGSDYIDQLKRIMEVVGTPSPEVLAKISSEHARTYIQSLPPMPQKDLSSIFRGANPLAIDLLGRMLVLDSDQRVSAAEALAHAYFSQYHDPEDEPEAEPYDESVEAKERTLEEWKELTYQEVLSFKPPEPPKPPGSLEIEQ
Chain of Mitogen-activated protein kinase 3 (Homo sapiens) (P27361 whole entry): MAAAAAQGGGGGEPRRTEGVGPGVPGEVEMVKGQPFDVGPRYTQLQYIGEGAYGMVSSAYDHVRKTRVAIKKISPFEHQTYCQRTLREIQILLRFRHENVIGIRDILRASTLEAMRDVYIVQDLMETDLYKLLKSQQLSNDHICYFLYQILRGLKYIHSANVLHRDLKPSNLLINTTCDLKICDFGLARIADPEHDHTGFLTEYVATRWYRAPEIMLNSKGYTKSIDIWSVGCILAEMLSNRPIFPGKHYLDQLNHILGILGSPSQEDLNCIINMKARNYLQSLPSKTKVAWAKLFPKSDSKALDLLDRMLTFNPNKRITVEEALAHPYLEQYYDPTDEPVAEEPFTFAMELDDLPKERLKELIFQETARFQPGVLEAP
Chain of Phosphatidylinositol 4-kinase beta (Homo sapiens) (Q9UBF8 2-816 limits assumed): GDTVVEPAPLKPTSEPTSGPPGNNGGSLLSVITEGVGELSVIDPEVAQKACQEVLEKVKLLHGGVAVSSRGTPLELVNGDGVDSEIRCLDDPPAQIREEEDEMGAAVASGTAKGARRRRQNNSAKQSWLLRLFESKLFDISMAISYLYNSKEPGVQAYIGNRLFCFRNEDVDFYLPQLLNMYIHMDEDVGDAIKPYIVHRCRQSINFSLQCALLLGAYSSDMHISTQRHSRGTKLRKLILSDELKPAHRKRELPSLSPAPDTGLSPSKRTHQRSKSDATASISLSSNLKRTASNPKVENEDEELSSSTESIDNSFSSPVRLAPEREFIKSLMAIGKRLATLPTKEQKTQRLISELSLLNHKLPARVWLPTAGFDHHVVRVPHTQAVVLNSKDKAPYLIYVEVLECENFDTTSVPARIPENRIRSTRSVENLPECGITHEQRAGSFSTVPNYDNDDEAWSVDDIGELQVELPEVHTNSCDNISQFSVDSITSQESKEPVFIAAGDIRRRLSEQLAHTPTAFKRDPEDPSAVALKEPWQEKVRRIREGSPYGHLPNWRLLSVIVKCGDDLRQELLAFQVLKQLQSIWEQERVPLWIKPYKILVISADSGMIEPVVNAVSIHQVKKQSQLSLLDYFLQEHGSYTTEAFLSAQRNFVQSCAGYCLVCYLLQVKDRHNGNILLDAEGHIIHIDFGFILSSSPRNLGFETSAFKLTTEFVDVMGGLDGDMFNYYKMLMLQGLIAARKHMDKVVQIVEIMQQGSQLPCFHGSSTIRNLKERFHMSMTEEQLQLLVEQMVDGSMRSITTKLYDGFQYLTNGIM
Chain of Phosphatidylinositol 4,5-bisphosphate 3-kinase catalytic subunit alpha isoform (Homo sapiens) (P42336 whole entry, canonical isoform): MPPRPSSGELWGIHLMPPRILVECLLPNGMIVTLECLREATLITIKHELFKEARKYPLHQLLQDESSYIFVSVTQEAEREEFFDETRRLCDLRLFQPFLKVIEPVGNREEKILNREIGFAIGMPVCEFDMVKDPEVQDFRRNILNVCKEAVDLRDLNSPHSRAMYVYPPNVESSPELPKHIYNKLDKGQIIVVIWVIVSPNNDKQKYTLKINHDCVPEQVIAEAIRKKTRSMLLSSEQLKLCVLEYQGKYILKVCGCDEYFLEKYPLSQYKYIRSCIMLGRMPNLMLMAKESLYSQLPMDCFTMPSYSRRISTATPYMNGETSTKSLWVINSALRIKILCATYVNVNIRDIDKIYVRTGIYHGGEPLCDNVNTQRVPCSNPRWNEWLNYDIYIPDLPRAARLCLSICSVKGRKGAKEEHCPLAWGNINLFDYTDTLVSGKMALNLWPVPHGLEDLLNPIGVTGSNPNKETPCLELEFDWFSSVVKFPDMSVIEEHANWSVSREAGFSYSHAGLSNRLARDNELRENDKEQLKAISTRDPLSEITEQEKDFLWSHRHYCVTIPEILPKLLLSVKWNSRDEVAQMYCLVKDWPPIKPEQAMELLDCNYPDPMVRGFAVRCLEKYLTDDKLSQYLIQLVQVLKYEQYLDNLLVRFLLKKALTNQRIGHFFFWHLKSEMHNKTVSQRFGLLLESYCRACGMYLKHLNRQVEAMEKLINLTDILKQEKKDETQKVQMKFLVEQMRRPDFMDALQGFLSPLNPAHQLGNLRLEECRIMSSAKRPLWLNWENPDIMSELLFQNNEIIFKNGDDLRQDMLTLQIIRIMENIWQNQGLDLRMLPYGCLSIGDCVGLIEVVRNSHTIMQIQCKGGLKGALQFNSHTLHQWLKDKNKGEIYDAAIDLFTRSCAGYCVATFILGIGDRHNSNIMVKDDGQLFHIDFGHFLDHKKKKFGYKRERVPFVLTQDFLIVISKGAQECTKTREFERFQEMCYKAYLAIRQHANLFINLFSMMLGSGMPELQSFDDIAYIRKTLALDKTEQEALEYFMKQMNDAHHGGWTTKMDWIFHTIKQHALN
Chain of Sphingosine kinase 1 (Homo sapiens) (Q9NYA1 whole entry): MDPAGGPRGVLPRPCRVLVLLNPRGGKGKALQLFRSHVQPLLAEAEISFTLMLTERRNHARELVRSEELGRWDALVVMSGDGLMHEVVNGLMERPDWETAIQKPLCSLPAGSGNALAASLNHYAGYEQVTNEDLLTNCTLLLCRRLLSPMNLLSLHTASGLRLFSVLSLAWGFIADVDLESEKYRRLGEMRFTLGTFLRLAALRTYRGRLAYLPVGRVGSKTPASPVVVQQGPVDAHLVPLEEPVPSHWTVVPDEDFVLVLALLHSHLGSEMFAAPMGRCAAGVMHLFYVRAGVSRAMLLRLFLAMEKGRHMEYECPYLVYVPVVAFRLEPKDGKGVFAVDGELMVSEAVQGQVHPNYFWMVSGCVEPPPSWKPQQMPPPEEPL
Chain of SRSF protein kinase 3 (Homo sapiens) (Q9UPE1 whole entry): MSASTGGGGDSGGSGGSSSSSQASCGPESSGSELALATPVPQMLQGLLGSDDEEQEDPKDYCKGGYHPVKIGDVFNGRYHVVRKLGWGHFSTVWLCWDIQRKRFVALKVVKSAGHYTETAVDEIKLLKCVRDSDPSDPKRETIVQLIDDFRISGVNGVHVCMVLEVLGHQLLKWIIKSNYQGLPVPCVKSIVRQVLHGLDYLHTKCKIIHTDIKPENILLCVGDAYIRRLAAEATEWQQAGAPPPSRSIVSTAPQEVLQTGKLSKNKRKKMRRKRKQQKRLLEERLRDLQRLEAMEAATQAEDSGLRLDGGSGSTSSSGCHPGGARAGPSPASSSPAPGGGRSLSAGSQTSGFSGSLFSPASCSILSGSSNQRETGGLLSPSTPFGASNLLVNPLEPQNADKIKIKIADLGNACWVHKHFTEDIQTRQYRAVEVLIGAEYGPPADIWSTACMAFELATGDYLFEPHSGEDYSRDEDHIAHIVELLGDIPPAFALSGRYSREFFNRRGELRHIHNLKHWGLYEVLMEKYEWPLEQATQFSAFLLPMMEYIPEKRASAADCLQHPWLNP

As to `NS(=O)(=O)c1cccc(N/C=C2\C(=O)Nc3ccccc32)c1`, the inhibition was 1.27% in [1]; -0.21% in experiment [2]; 0.27% in [3]; 7.96% in experiment [4]; 13.5% in [5]; 6.33% in [6]. Besides, the inhibition is 9.54% in [7]; 1.07% in experiment [8]; 5.02% in experiment [9]; 1.32% in [10]; 2.84% in experiment [11]; -2.16% in experiment [12]. Moreover, the inhibition in experiment [13] was -4.31%; in experiment [14], 4.33%; in experiment [15] it was 7.3%; in experiment [16], 4.26%; in experiment [17], 7.6%; in experiment [18], -1.97%. Also, the figures for the inhibition in experiment [19] and in experiment [20] were 2.07% and 7.2%, respectively.
On to `O=C(O[C@H]1CN[C@H](C#Cc2cc3ncnc(Nc4ccc5c(ccn5Cc5cc(F)ccc5F)c4)c3s2)C1)N1CCOCC1`, for which the inhibition in experiment [1] was 2.72%; in experiment [2], -1.71%; in experiment [3] it was -2.33%; in experiment [4], 5.28%; in experiment [5], 8.23%; in [6] it was 3.16%. In addition, the inhibition in [7] was 5.47%; in experiment [8] it was 2.39%; in experiment [9], 5.7%; in experiment [10], 3.21%; in experiment [11] it was 3.26%; in experiment [12], -2.77%. Also, the inhibition in [13] was -4.63%; in experiment [14], 3.72%; in [15], 9.95%; in [16] it was 2.02%; in experiment [17], 7.62%; in [18], -3.81%. Besides, the figures for the inhibition in experiment [19] and in experiment [20] were -0.39% and 3.05%, respectively.
As for `COc1cc(N2CCN(C(C)C)CC2)ccc1Nc1nc(Nc2cccc(F)c2C(=O)O)c2cc[nH]c2n1`, the inhibition in experiment [1] is 5.94%; in experiment [2] it was -1.11%; in [3], 3.96%; in experiment [4], 6.33%; in experiment [5] it was 9.12%; in [6], 3.15%. Moreover, the inhibition in experiment [7] is 5.38%; in [8], 4.97%; in [9] it was 4.09%; in experiment [10], 0.95%; in [11], 1.52%; in [12], -1.29%. For the same molecule, the inhibition in experiment [13] was 5.69%; in experiment [14] it was 2.86%; in experiment [15], 4.42%; in [16], -0.59%; in experiment [17] it was -3.11%; in experiment [18] it was 2.44%. The figures for the inhibition in [19] and in experiment [20] were 0.72% and -1.3%, respectively.
Regarding `CC1(C)CC(n2cnc(-c3ccc(F)cc3)c2-c2ccnc(N)n2)CC(C)(C)N1`, the inhibition is 1.92% in experiment [1]; -0.06% in experiment [2]; -1.33% in experiment [3]; 64.5% in experiment [4]; 77.6% in experiment [5]; 13.6% in [6]. Moreover, the inhibition came out at 55.7% in experiment [7]; 1.83% in experiment [8]; 1.42% in experiment [9]; 0.38% in experiment [10]; 2.44% in [11]; 0.72% in experiment [12]. Further, the inhibition was -1.12% in experiment [13]; 4.34% in experiment [14]; 4.5% in [15]; 5.71% in experiment [16]; 6.91% in experiment [17]; 0.64% in [18]. In addition, the inhibition was -1.54% in experiment [19] and 1.98% in experiment [20].
Regarding `CN(c1ccc(NC(=O)NCCN2CCOCC2)cc1)c1ccnc(Nc2ccc(CS(C)(=O)=O)cc2)n1`, the inhibition was found to be 3.72% in experiment [1]; 0.77% in experiment [2]; 2.7% in experiment [3]; 0.79% in experiment [4]; 5.83% in experiment [5]; 4.13% in [6]. Besides, the inhibition worked out at 6.58% in experiment [7]; 1.11% in experiment [8]; 3.21% in [9]; 0.47% in experiment [10]; 1.28% in [11]; 0.25% in experiment [12]. Moreover, the inhibition was 2.58% in experiment [13]; 1.92% in experiment [14]; 2.04% in [15]; -0.08% in experiment [16]; 0.81% in experiment [17]; 4.11% in experiment [18]. Also, the values for the inhibition in [19] and in experiment [20] were 4.4% and 0.08%, respectively.
Take `CC1=C(C(=O)Nc2ccc3[nH]ncc3c2)C(c2ccc(F)cc2)N=C(c2ccc(C(F)(F)F)nc2)N1` (stereo not given): the inhibition in [1] is -0.07%; in [2], 0.36%; in [3], 0.93%; in [4] it was 6.91%; in experiment [5], 7.75%; in [6] it was 0.24%. The inhibition in experiment [7] is 2.12%; in experiment [8] it was 2.38%; in experiment [9], 2.31%; in experiment [10], 0.91%; in experiment [11], 1.85%; in experiment [12], -1.07%. The inhibition in experiment [13] was -0.7%; in experiment [14] it was 2.87%; in experiment [15] it was 4.33%; in experiment [16], 2.9%; in experiment [17], 4.49%; in experiment [18] it was 4.33%. The inhibition in [19] was -3.27%; in [20], -0.6%.
For the molecule `COC(=O)Nc1nc2ccc(Oc3ccc(NC(=O)Nc4cc(C(F)(F)F)ccc4F)cc3)cc2s1`, the inhibition was -0.75% in experiment [1]; 0.81% in experiment [2]; 9.68% in experiment [3]; 18.9% in [4]; 63.7% in experiment [5]; 7.18% in [6]. Besides, the inhibition was 51.5% in experiment [7]; 0.05% in experiment [8]; 0.18% in experiment [9]; 0.98% in [10]; 2.85% in [11]; -1.59% in [12]. Also, the inhibition was -2.01% in experiment [13]; -0.49% in experiment [14]; 2.51% in experiment [15]; 1.44% in [16]; 6.58% in experiment [17]; -2.75% in experiment [18]. In addition, the inhibition was -0.16% in [19] and -0.71% in experiment [20].
